# Laboratory results reported in PubChem BioAssay (NCI).
# About 83,000 compounds went through this panel and 20% of them were active in at least one assay; those are over-represented in the sample as a whole.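 Results are percent growth after 48 hours of single-concentration exposure. 100 means growth as in untreated cells, lower positive values show inhibition; negative values down to -100 show cell death.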 Values without a mark were called inactive. The source made the active and inactive calls. The calls were made as follows: active = growth percent below 10; inactive = the rest.
# Tested on: NCI/ADR-RES ovarian
# Assay: NCI-60 one-dose screen, 48 h (100 = growth as untreated, 0 = no growth, -100 = all killed)
# Details: 10 µM unless noted
row,Compound,growth
1,C=CCCCCCCCCC(=O)OC(C)C,102%
2,COc1cc2c(cc1OCCCCCOc1ccc(-n3c(C)nc4ccccc4c3=O)cc1)N=C[C@@H]1CCCN1C2=O,-14.6% (active)
3,Cc1cccc(/C=C2\N=C(c3ccccc3)N(c3ccc(S(N)(=O)=O)cc3)C2=O)c1,88.7%
4,Clc1ccc(/C=N/Nc2nc3ccccc3s2)c(Cl)c1,89.7%
5,CCOC(=O)COc1c(C)cc(SSc2cc(C)c(OCC(=O)OCC)c(C)c2)cc1C,110%
6,Nc1nc(Nc2ccccc2)c2ncn(Cc3cc4c(cc3Br)OCO4)c2n1,8.6% (active)
7,CCOC(=O)c1c[nH]n2c(=S)ncnc12,99.1%
8,CC1(C)CC[C@]2(C(N)=O)CC[C@]3(C)C(=CC[C@@H]4[C@@]5(C)C/C(=C/c6cccnc6)C(=O)C(C)(C)[C@@H]5CC[C@]43C)[C@@H]2C1,-25.7% [100 µM] (active)
9,O=[N+]([O-])c1cc(CCl)ccc1OCCBr,110%
10,O=C1COCCN1c1ccc(Nc2nc(Cl)nc(N3CCOCC3)n2)cc1,97.6%
11,O=C(OCc1ccc2c(Cl)cc(Cl)c(O)c2n1)N1CCNCC1,9.22% (active)
12,Cc1ccc(S(=O)(=O)NCCCNc2nccc(-c3c(-c4cccc(F)c4)nc4occn34)n2)cc1,85%
13,COc1cc(Cl)cc(-c2nn(C(=O)NS(=O)(=O)c3ccccc3)cc2-c2ccncc2)c1,97.5%
14,Cn1cc(-c2noc(-c3cn(C)c4ncccc34)n2)c2cc(Cl)ccc21,89.8%
15,CC(C)CSc1ncnc2nc[nH]c12,100%
16,Cc1cnc([C@]23CC[C@@H](C)[C@H](C)[C@H]2C2=CC[C@@H]4[C@@]5(C)Cc6c([nH]c7ccccc67)C(C)(C)[C@@H]5CC[C@@]4(C)[C@]2(C)CC3)o1,68.3% [100 µM]
17,CC1(C)CC[C@]2(C(=O)O)CC[C@]3(C)C(=CC[C@@H]4[C@@]5(C)C/C(=C/c6ccco6)C(=O)C(C)(C)[C@@H]5CC[C@]43C)[C@@H]2C1,-12.6% [100 µM] (active)
